The values that follow come from PubChem BioAssay AID602283 (Johns Hopkins Ion Channel Center, 2012).

Out of some 1,100 compounds screened, about 940 (85%) were called active. The set was probably picked from earlier hits. The list is a sample of the results. Unmarked numbers belong to inactive results.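 The calls were made as follows: active = inhibition exceeding 3 SD of buffer-only control wells (cut at about 26% in these data); inactive = the rest.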

The test can be described thus: carbachol calcium response changes in non-induced cells, primary screen, counter-screen for RGS4 activator project, cell-based, HEK293 M3R, non-induced RGS4, Fluo-4 calcium (AID 602283).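 Also: percent drop in integrated peak-minus-baseline over baseline Fluo4 ratio after carbachol.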 The settings on record: HEK293 M3R non-induced RGS4, Fluo4 calcium flux, at 10 µM, stronger effect = higher value, after carbachol challenge at its EC90.
For orientation: inhibition means the change of the read-out against control, counted positive when it falls. Consider `OC(CN=c1sc2ccccc2n1CC(O)COc1ccccc1)COc1ccccc1` (centres undefined), for which the inhibition was 92.8% (active).

With `O=C(c1cccs1)C1C(c2ccc(Br)cc2)NC(=S)NC1(O)C(F)(F)F` (centres undefined), the inhibition was 90.8% (active). The figure for `N=c1c2c3c(sc2nc2n1CCCCC2)CCCC3` is 55.8% (active).

For the compound `CCc1c(C)sc(NC(=O)c2ccc(Br)o2)c1C(=O)OC`, the inhibition was 0% [the number is a placeholder, only the call stands]. As for `CN1CCN(C(=O)N2c3ccccc3CCc3ccccc32)CC1`, the inhibition was 57.3% (active). Take `COc1ccc(-c2cc(C(=O)N(C)Cc3ccccc3)c3ccccc3n2)cc1`: the inhibition is 72.3% (active).

Turning to `COc1cc(/C=C(\C#N)c2nc3ccccc3[nH]2)ccc1O`, the inhibition was 61.3% (active). The figure for `COc1cccc(/C=N/Nc2cc(C)nc(-c3ccccc3O)n2)c1O` is 85.8% (active). Next, `S=c1[nH]nc(-c2ccc(Cl)cc2)n1CC1CCCO1` (centres undefined): 0% [the number is a placeholder, only the call stands]; `Cc1ccc(SCC(=O)c2cc(C)c(OC(=S)N(C)C)c(C)c2)cc1`: 42.8% (active).

With `Cc1cccc(-c2nc3ccc(C(=O)NCCN4CCN(C)CC4)cc3nc2-c2cccc(C)c2)c1`, the inhibition was 93.8% (active).

`C#CC(CCN1CCCCC1)(OC)c1ccccc1` (centres undefined): the inhibition was 63.8% (active). Take `CCOC(=O)c1c(NC(=O)NC(C)(C)C)sc2c1CCN(C)C2`: the inhibition is 0% [the number is a placeholder, only the call stands]. The figure for `Oc1ccccc1N1CCN(c2ncnc3sc(-c4ccccc4)cc23)CC1` is 26.3% (active); for `Cc1cccc(-c2nc(Nc3ccc(O)cc3)c3ccccc3n2)c1` it is 35.3% (active); for `COc1cccc(CNC(=O)CCC2CCCN(Cc3ccc(OC(F)F)cc3)C2)c1` (centres undefined) it is 83.8% (active).

For `Cc1cc2oc3ccc(NCCC4CCCN4C)cc3c(=O)c2cc1C` (centres undefined), the inhibition was 87.8% (active). The figure for `Cc1nn(C)cc1N1C(=O)c2cccc3c(N)ccc(c23)C1=O` is 101% (active); for `CCC1CCCCN1CCCNC(=O)c1cc2c(Cl)nc3ccccc3c2s1` (centres undefined) it is 71.8% (active); for `CC(C)C(c1nnnn1CCc1ccccc1)N1CCN(C(=O)c2ccco2)CC1` (centres undefined) it is 25.8% (active).

As to `Cc1nc(N2CCN(c3ccccn3)CC2)c2c(C)c(C(=O)Nc3ccc(F)cc3)sc2n1`, the inhibition is 72.8% (active). Take `Cc1ccc(C)c(N2CCN(C(=O)CCCCCn3c(=S)[nH]c4ccc(N5CCOCC5)cc4c3=O)CC2)c1`: the inhibition is 52.8% (active). Consider `COc1ccc(CN(C)C(=O)c2cc(-c3ccc(C)cc3C)nc3ccccc23)c(OC)c1OC`, for which the inhibition was 51.3% (active). Consider `Cc1ccc(N2C(=O)CC(Nc3cccc4ccccc34)C2=O)cc1` (centres undefined), for which the inhibition is 0% [the number is a placeholder, only the call stands].
